# Several values for one entry are separate records, joined by “and”; a condition that tells them apart may be missing. Equal values may be shown once. Results filed as inconclusive are left out. Where a call stands in place of a potency, no number is given. Some structures have more than one record in an assay (separate samples or runs), and their calls can disagree. Activity calls are given as the source filed them. Unless noted, calls come from the whole dose curve; as a rule, active = well fitted curve in the direction sought with a large enough effect in the repeat runs; inconclusive = weak or mixed curves; inactive = no such curve, though single readings can be large; an effect the other way counts as inactive or inconclusive.
# Legend:
# [1] = qHTS assay to identify small molecule agonists of the sonic hedgehog signaling (Shh) pathway (AID 1259368; calls by dose curve; note: nearly all actives have a fitted effect of over 15% in size; note: potency is the fitted concentration of half-maximal effect)
# In short: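 Luminescence was read after 30 min at room temperature with luciferase reagent. Before that, 3T3Gli1-Luc cells (NIH/3T3 clone, stable Gli1-Luc reporter; 2,000/well) were exposed to compounds for 24 hr at 37C, 5% CO2, compounds being added 4 hr post-plating.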
# [2] = qHTS assay to identify small molecule antagonists of the sonic hedgehog signaling (Shh) pathway (AID 1259369; calls by dose curve; note: nearly all actives have a fitted effect of over 45% in size; note: potency is the fitted concentration of half-maximal effect)
# In short: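 Antagonist mode: compound added to 3T3 Gli1-Luc cells followed by conditioned-medium stimulation, 24 h at 37 C, 5% CO2. Inhibition taken as loss of Gli1-driven luciferase luminescence.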
# [3] = qHTS assay to identify small molecule agonists of the androgen receptor (AR) signaling pathway in the presence of an antagonist - cell viability counter screen (AID 1259379); note: nearly all actives have a fitted effect of over 25% in size; note: potency is the fitted concentration of half-maximal effect
# In short: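 Cytotoxicity counter-screen run in the same wells as the nilutamide-challenged (3.0 µM final) AR agonist assay in MDA-kb2 cells. Compounds tested at 15 concentrations for 16 h, 37 °C without CO2; CellTiter-Fluor fluorescence read.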
# [4] = qHTS assay to identify small molecule agonists of the estrogen receptor beta (ER-beta) signaling pathway - cell viability counter screen (AID 1259380); note: nearly all actives have a fitted effect of over 30% in size; note: potency is the fitted concentration of half-maximal effect
# In short: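 Cell viability counter screen: CellTiter-Glo luminescence (30 min, room temperature) measured in the same wells as the beta-lactamase readout, after 16 hr compound exposure at 37C of ER-beta-bla HEK293T cells in 2% charcoal-stripped FBS medium.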
# [5] = qHTS assay to identify small molecule antagonists of the estrogen receptor beta (ER-beta) signaling pathway - cell viability counter screen (AID 1259382); note: series mostly up to about 92 µM; nearly all actives have a fitted effect of over 55% in size
# In short: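 Cytotoxicity was measured in the same wells by CellTiter-Glo luminescence after 30 min at room temperature. Cells were ER-beta-bla HEK293T in charcoal-stripped serum, given compound together with 1 nM E2 and incubated 16 h at 37C.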
# [6] = target: Estrogen receptor (Homo sapiens) (UniProt P03372); assay: qHTS assay to identify small molecule agonists of the estrogen receptor alpha (ER-alpha) signaling pathway in the presence of an antagonist (AID 1259383; calls by dose curve; note: nearly all actives have a fitted effect of over 15% in size; note: potency is the fitted concentration of half-maximal effect; for activation: top concentration of the series differs between compounds)
# Estrogen receptor (Homo sapiens), sequence (P03372 whole entry, looked up): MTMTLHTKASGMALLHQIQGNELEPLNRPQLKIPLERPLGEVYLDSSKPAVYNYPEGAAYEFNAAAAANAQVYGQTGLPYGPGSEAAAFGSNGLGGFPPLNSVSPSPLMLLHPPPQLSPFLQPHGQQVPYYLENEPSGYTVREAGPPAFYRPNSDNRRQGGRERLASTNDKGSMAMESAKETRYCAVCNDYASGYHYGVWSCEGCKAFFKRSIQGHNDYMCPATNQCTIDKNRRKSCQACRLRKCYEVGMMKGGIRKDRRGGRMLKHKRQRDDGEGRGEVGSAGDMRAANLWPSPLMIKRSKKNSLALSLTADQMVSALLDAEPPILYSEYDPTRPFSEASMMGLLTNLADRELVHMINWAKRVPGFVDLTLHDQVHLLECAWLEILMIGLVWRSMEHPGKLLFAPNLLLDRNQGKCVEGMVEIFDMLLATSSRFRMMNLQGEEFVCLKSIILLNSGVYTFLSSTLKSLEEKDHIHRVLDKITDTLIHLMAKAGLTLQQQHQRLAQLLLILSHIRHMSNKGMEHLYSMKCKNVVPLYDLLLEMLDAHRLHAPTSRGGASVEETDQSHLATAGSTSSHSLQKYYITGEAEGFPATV
# In short: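 Agonist-mode confirmation run in the presence of 10.0nM (final) ICI-182,780 antagonist. The reporter was ERE-driven luciferase in VM7Luc4E2 cells, grown in charcoal-stripped serum. Cells were exposed to 15-concentration compound series for 22hr, then ONE-Glo luminescence was read.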
# [7] = qHTS assay to identify small molecule agonists or antagonists of the thyroid stimulating hormone receptor (TSHR) signaling pathway - wild type cell line counter screen (AID 1259384; calls by dose curve)
# In short: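 Wild-type HEK293 cells were plated 18 h at 37 C/5% CO2, pin-dosed with compound plus Ro20-1724 medium, held 30 min at room temperature, then given cAMP-d2 and anti-cAMP-cryptate; fluorescence was read after 1 h. Fifteen concentrations, triplicate.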
# [8] = target: Thyrotropin receptor (Homo sapiens) (UniProt P16473); assay: qHTS assay to identify small molecule antagonists of the thyroid stimulating hormone receptor (TSHR) signaling pathway (AID 1259385; calls by dose curve; note: nearly all actives have a fitted effect of over 20% in size; note: potency is the fitted concentration of half-maximal effect)
# Thyrotropin receptor (Homo sapiens), sequence (P16473 whole entry, looked up): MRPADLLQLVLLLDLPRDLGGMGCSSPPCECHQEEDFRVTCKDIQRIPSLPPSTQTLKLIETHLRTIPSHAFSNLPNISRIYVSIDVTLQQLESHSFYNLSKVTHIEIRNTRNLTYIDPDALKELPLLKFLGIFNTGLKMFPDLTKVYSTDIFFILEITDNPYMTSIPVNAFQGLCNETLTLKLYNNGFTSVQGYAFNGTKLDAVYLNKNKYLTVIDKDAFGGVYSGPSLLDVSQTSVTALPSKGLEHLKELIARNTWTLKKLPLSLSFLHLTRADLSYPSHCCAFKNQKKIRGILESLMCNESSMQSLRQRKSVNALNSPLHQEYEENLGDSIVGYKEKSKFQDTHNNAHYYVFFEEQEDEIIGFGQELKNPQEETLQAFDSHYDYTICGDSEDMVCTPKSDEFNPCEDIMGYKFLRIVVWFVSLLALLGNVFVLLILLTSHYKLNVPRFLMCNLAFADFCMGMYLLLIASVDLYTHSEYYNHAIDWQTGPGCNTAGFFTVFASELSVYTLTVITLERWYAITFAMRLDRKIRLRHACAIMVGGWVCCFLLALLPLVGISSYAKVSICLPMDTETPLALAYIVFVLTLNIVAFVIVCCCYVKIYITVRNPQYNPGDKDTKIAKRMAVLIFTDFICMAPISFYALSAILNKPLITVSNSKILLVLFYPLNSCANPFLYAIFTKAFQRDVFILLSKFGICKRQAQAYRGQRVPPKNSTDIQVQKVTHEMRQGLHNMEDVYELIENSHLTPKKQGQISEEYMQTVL
# In short: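 TSHR-HEK293 cells were plated and held 18 h at 37C/5% CO2, then given compound plus Ro20-1724 and stimulated with TSH at 1.5 ng/mL final. After 30 min at room temperature, cAMP was detected with cAMP-d2/anti-cAMP-cryptate (1 h) by fluorescence.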
# [9] = qHTS assay to identify small molecule agonists of the estrogen receptor alpha (ER-alpha) signaling pathway in the presence of an antagonist - cell viability counter screen (AID 1259386); note: nearly all actives have a fitted effect of over 30% in size; note: potency is the fitted concentration of half-maximal effect
# In short: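 Compounds tested at 15 concentrations for 22 h at 37C alongside 10.0nM (final) ICI-182,780 antagonist, in VM7Luc4E2 cells grown in phenol red-free, charcoal-stripped medium. Viability read by CellTiter-Fluor fluorescence after 1 h reagent incubation.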
# [10] = target: Progesterone receptor (Homo sapiens) (UniProt P06401); assay: qHTS assay to identify small molecule agonists of the progesterone receptor (PR) signaling pathway (AID 1346784; calls by dose curve; note: nearly all actives have a fitted effect of over 30% in size)
# Progesterone receptor (Homo sapiens), sequence (P06401 whole entry, looked up): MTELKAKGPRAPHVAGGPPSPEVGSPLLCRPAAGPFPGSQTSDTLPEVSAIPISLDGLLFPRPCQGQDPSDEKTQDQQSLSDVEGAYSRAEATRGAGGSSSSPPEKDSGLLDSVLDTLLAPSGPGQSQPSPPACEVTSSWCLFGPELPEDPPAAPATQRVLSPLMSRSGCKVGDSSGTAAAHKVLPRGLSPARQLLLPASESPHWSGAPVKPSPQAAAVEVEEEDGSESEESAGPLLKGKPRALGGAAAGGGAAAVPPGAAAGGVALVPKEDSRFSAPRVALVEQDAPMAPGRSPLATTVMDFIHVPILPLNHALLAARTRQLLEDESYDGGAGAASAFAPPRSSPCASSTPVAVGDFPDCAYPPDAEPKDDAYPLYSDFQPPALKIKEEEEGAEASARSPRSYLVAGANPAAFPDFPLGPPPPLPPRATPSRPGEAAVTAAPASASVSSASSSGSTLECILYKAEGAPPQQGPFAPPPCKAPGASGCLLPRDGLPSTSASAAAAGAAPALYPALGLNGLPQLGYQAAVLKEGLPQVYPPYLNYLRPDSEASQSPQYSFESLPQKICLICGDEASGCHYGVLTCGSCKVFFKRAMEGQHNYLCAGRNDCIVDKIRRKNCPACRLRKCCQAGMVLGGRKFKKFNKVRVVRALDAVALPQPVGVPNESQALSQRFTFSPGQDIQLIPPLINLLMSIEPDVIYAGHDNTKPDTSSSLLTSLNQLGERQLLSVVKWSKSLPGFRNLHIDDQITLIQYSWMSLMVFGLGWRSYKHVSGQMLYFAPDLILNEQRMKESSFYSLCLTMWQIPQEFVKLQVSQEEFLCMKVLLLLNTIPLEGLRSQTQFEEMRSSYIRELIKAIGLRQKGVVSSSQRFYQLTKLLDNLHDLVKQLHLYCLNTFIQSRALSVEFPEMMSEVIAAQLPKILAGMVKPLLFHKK
# In short: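 Reporter assay, GripTite PR-UAS-bla HEK 293T cells: 16 hr exposure to DMSO-dissolved compounds at 37C, 5% CO2, in steroid-depleted (2% charcoal-stripped FBS) medium; beta-lactamase measured by FRET fluorescence.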
# [11] = qHTS assay to identify small molecule antagonists of the progesterone receptor (PR) signaling pathway - cell viability counter screen (AID 1346798); note: nearly all actives have a fitted effect of over 50% in size; note: potency is the fitted concentration of half-maximal effect
# In short: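 In the same plates used for the beta-lactamase readout, cell viability of compound- and R5020-treated PR-UAS-bla HEK293T cells (16 hr, 37C) was assessed by CellTiter-Glo luminescence.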
# [12] = qHTS assay to identify small molecule antagonists of the TGF-beta/Smad signaling pathway - cell viability counter screen (AID 1346824); note: nearly all actives have a fitted effect of over 50% in size; note: potency is the fitted concentration of half-maximal effect
# In short: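 SBE-bla HEK 293T cells were plated overnight at 37 C, then given compounds in DMSO plus TGF-beta1 (added as 0.25 ng/mL solution) for 5 hr. After the bla read, CellTiter-Glo was added to the same wells and luminescence read after 30 min at room temperature.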
# [13] = target: Thyrotropin-releasing hormone receptor (Homo sapiens) (UniProt P34981); assay: qHTS assay to identify small molecule antagonists of the thyrotropin-releasing hormone receptor (TRHR) signaling pathway (AID 1346877; active = well fitted inhibition curve with a large enough effect in the repeat runs, not every such curve was filed as active; note: potency is the fitted concentration of half-maximal effect)
# Thyrotropin-releasing hormone receptor (Homo sapiens), sequence (P34981 whole entry, looked up): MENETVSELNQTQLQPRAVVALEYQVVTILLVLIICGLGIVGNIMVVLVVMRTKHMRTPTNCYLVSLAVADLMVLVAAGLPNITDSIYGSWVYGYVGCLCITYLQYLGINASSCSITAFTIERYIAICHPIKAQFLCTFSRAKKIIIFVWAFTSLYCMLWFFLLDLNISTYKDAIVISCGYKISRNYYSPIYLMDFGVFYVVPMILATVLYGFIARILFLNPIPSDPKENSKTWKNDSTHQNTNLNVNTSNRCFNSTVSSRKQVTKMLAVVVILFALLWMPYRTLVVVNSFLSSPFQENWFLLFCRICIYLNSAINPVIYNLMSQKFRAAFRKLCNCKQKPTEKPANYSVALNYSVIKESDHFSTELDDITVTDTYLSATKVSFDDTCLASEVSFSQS
# In short: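 Antagonist mode: after a 5 min room-temperature compound exposure, cells were stimulated with 1 nM (final) TRH. Dye-loaded TRHR-HEK293 cells were used, and calcium-dependent fluorescence was followed for 3 min, with 15-point titrations run in triplicate.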
# [14] = target: Estrogen receptor beta (Homo sapiens) (UniProt Q92731); assay: qHTS assay to identify small molecule agonists of the estrogen receptor beta (ER-beta) signaling pathway (AID 1259377; active = well fitted activation curve with a large enough effect in the signal ratio in the repeat runs, not every such curve was filed as active; the % refers to the signal ratio; note: potency is the fitted concentration of half-maximal effect)
# Estrogen receptor beta (Homo sapiens), sequence (Q92731 whole entry, looked up): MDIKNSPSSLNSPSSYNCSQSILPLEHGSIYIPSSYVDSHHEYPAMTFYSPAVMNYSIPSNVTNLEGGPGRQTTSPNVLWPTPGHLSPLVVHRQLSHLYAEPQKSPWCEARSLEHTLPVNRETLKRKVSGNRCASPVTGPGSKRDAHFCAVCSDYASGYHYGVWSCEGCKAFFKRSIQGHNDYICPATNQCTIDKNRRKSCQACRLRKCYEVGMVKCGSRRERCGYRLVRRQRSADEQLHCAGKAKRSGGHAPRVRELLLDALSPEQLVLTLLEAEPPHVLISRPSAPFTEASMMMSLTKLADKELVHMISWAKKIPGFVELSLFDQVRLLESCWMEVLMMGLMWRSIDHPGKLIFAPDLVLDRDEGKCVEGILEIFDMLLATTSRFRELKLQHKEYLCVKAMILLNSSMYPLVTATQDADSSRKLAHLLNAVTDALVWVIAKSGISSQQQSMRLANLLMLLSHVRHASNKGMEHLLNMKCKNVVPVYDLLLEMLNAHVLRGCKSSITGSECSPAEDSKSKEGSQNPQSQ
# In short: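 Reporter cells (HEK293T, ER-beta-UAS-bla) receive compounds or DMSO after a 6 hr pre-incubation. They then incubate 16 hr at 37C/5% CO2, and fluorescence from LiveBLAzer B/G substrate is measured after 2 hours at room temperature.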
# [15] = target: Progesterone receptor (Homo sapiens) (UniProt P06401); assay: qHTS assay to identify small molecule antagonists of the progesterone receptor (PR) signaling pathway (AID 1346795; active = well fitted inhibition curve with a large enough effect in the signal ratio in the repeat runs, not every such curve was filed as active; the % refers to the signal ratio; note: potency is the fitted concentration of half-maximal effect)
# In short: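 Stimulus R5020 at 1 nM final; cells HEK293T PR-UAS-bla; medium with 2% charcoal-stripped FBS; compound exposure 16 hr at 37C, 5% CO2; detection by FRET beta-lactamase substrate, 2 hr, room temperature.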
# [16] = qHTS assay to identify small molecule agonists of the TGF-beta/Smad signaling pathway - cell viability counter screen (AID 1346829); note: nearly all actives have a fitted effect of over 45% in size; note: potency is the fitted concentration of half-maximal effect
# In short: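 After overnight seating at 37 C and 5% CO2, reporter cells got compounds for 5 hr and FRET substrate for 2 hr; cell viability then came from CellTiter-Glo luminescence.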
# [17] = target: Estrogen receptor beta (Homo sapiens) (UniProt Q92731); assay: qHTS assay to identify small molecule antagonists of the estrogen receptor beta (ER-beta) signaling pathway (AID 1259378; active = well fitted inhibition curve with a large enough effect in the signal ratio in the repeat runs, not every such curve was filed as active; the % refers to the signal ratio)
# In short: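 ER-beta-UAS-bla HEK293T (GripTite) cells in 2% charcoal-stripped FBS medium were preincubated 6 hr at 37C, dosed with compound, then stimulated with 1 nM E2 (final) for 16 hr; beta-lactamase reporter read by B/G FRET fluorescence after 2 hr substrate loading.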
# [18] = qHTS assay to identify small molecule agonists of the progesterone receptor (PR) signaling pathway - cell viability counter screen (AID 1346799; calls by dose curve; note: nearly all actives have a fitted effect of over 45% in size; note: potency is the fitted concentration of half-maximal effect)
# In short: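 Multiplexed viability read: CellTiter-Glo luminescence, 30 min RT, following LiveBLAzer FRET measurement on PR-UAS-bla HEK293T cells exposed to compounds 16 hr.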
# [19] = qHTS assay to identify small molecule agonists of the TGF-beta/Smad signaling pathway (AID 1346859; active = well fitted activation curve with a large enough effect in the signal ratio in the repeat runs, not every such curve was filed as active; the % refers to the signal ratio; note: series mostly up to about 77 µM)
# In short: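 Screening used HEK 293T SBE-bla cells at 4,000/well. Test agents: 5 hr, 37 C. Detection: FRET substrate, 2 hr RT, then excitation 405 nm with emissions at 460 and 530 nm.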
# [20] = target: Androgen receptor (Homo sapiens) (UniProt P10275); assay: qHTS assay to identify small molecule agonists of the androgen receptor (AR) signaling pathway in the presence of an antagonist (AID 1259381; calls by dose curve; note: nearly all actives have a fitted effect of over 15% in size)
# Androgen receptor (Homo sapiens), sequence (P10275 whole entry, looked up): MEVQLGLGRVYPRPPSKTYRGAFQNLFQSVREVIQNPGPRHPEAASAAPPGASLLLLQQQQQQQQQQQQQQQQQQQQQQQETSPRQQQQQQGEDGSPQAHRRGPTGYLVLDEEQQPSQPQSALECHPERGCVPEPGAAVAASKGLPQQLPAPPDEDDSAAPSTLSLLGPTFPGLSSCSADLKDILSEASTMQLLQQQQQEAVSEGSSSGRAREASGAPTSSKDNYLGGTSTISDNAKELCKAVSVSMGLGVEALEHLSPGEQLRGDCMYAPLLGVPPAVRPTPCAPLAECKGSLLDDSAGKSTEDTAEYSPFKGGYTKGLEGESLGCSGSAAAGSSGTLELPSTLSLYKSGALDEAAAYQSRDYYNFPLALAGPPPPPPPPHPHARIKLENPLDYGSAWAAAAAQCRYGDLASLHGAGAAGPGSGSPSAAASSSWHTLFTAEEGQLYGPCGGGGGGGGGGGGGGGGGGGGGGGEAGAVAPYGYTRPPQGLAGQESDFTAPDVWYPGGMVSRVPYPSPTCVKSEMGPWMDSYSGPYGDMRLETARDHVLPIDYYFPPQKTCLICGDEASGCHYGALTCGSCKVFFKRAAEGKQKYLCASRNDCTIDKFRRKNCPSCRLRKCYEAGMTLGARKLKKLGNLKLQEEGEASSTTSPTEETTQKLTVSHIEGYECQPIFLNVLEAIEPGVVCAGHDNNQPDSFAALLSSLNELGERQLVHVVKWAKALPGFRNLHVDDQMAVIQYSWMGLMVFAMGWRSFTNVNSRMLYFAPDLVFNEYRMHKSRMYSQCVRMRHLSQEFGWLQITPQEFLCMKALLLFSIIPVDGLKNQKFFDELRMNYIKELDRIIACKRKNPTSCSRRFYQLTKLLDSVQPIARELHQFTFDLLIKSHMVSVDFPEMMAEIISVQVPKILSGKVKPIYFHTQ
# In short: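 Agonist-mode confirmation run against 3.0 uM final nilutamide: compounds titrated at 15 concentrations onto MDA-kb2 MMTV-luciferase reporter cells. Luminescence measured with ONE-Glo following 16 hr incubation, 37C, 0% CO2.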
SMILES,Potency [1],Potency [2],Potency [3],Potency [4],Potency [5],Potency [6],outcome [7],Potency [8],Potency [9],Potency [10],Potency [11],Potency [12],Potency [13],Potency [14],Potency [15],Potency [16],Potency [17],Potency [18],outcome [19],Potency [20]
CO/N=C(/C(=O)OC)c1ccccc1COc1ccccc1C,inactive,4.33 µM (active),54.5 µM (active),15.4 µM (active),inactive,inactive,inactive,inactive,inactive,inactive,inactive,inactive,inactive,–,–,–,–,–,–,–
CN(C)c1ccc(N(C)C)cc1,24.4 µM (active),inactive,inactive,–,–,inactive,inactive,–,–,–,inactive,inactive,–,inactive,inactive,inactive,–,–,–,–
COC1=CC(=O)O[C@@H](CCc2ccccc2)C1,inactive,inactive,inactive,inactive,inactive,–,inactive,inactive,inactive,inactive,inactive,inactive,inactive,–,–,inactive,inactive,inactive,–,–
CCOP(=O)(OCC)SCCSCC,inactive,inactive,inactive,inactive,inactive,inactive,inactive,inactive,inactive,inactive,inactive,inactive,inactive,–,inactive,inactive,inactive,inactive,inactive,–
CCN(C)N=O,inactive,inactive,inactive,inactive,inactive,inactive,inactive,inactive,inactive,inactive,inactive,inactive,–,–,inactive,inactive,–,inactive,inactive,–
IC(I)=C(I)I,inactive,2.73 µM (active),27.3 µM (active),21.7 µM (active),–,inactive,inactive,inactive,–,–,27.3 µM (active),43.6 µM (active),1.2 µM (active),–,17.2 µM (active),43.6 µM (active),–,27.3 µM (active),inactive,inactive
C[C@]12CC[C@H]3[C@@H](CCC4=CC(=O)CC[C@@H]43)[C@@H]1CC[C@@H]2OC(=O)CCC1CCCCC1,inactive,inactive,inactive,inactive,–,1.68 µM (active),–,–,inactive,–,inactive,inactive,–,1.19 µM (active),inactive,inactive,–,–,inactive,–
CNC(C)Cc1ccccc1OC (centres undefined),inactive,inactive,inactive,inactive,inactive,inactive,inactive,inactive,inactive,inactive,inactive,inactive,inactive,–,inactive,inactive,–,inactive,inactive,–
CC(=O)c1cc2c(cc1C)C(C)(C)C(C)CC2(C)C (centres undefined),inactive,inactive,inactive,61.1 µM (active),inactive,–,inactive,–,–,inactive,inactive,inactive,inactive,inactive,–,–,–,–,–,–
Cc1ccccc1C(=O)Nc1cccc(OC(C)C)c1,inactive,17.2 µM (active),inactive,19.3 µM (active),–,inactive,inactive,inactive,inactive,–,–,inactive,inactive,–,–,inactive,inactive,–,inactive,inactive
C=CC(C)=O,inactive,inactive,inactive,inactive,inactive,inactive,inactive,inactive,inactive,inactive,inactive,inactive,–,–,–,inactive,–,inactive,inactive,–
CCCCC(CC)COP(=O)(Oc1ccccc1)Oc1ccccc1 (centres undefined),inactive,inactive,inactive,–,–,inactive,inactive,inactive,–,inactive,inactive,inactive,–,inactive,–,inactive,–,inactive,inactive,–
CCCC(=O)Cl,inactive,inactive,inactive,inactive,inactive,inactive,inactive,inactive,inactive,inactive,–,inactive,inactive,–,–,inactive,–,inactive,inactive,–
Clc1cc(Cl)c(Cl)c(Cl)c1,inactive,inactive,inactive,inactive,inactive,inactive,inactive,inactive,inactive,inactive,inactive,inactive,–,–,inactive,inactive,–,–,inactive,–
[CH3][Sn]([CH3])([Cl])[Cl],7.82 µM (active) and 24.3 µM (active),2.43 µM (active),inactive,inactive,–,–,–,–,–,inactive,inactive,inactive,inactive,–,inactive,inactive,–,inactive,inactive,–
CCOC(=O)COc1cc(-c2nn(C)c(OC(F)F)c2Cl)c(F)cc1Cl,inactive,inactive,inactive,inactive,inactive,–,inactive,–,inactive,inactive,–,inactive,–,–,inactive,inactive,–,inactive,–,–
Cc1ccc2ccccc2c1,inactive,–,inactive,inactive,inactive,inactive,inactive,inactive,inactive,inactive,inactive,inactive,inactive,inactive,inactive,inactive,inactive,inactive,inactive,inactive
CC(C)=CCOc1c2occc2cc2ccc(=O)oc12,inactive,–,inactive,inactive,inactive,inactive,inactive,inactive,–,inactive,inactive,inactive,inactive,inactive,–,–,inactive,–,–,–
II,inactive,inactive,inactive,–,–,inactive,–,–,inactive,inactive,–,inactive,–,–,–,inactive,–,10.9 µM (active),–,–
O=C(CCl)c1ccc(Cl)cc1Cl,inactive,5.96 µM (active),inactive and 29.8 µM (active),38.4 µM (active) and 18.8 µM (active),–,inactive,inactive,23.7 µM (active),–,inactive,inactive,inactive,inactive,–,inactive,–,–,inactive,inactive,–
O=C(OC1CCCCC1)c1ccccc1C(=O)OC1CCCCC1,inactive,51.2 µM (active),inactive,–,–,inactive,inactive,inactive,–,–,inactive,–,–,–,16.2 µM (active),inactive,–,–,inactive,–
CC(Cl)Cl,inactive,–,inactive,inactive,inactive,inactive,inactive,inactive,–,–,inactive,inactive,inactive,inactive,inactive,inactive,inactive,inactive,inactive,–
N#Cc1cc(I)c(O)c(I)c1,inactive,24.3 µM (active),–,inactive,inactive,–,inactive,–,48.6 µM (active),inactive,–,inactive,inactive,–,–,inactive,–,–,inactive,–
C#CCOC(C(=O)OCCN(C)C)(c1ccccc1)c1ccccc1,inactive,–,inactive,inactive,inactive,–,inactive,inactive,inactive,inactive,inactive,inactive,–,inactive,inactive,–,inactive,inactive,inactive,–
C=CC(=O)OCCCCO,inactive,–,inactive,inactive,inactive,inactive,inactive,inactive,inactive,–,inactive,inactive,–,inactive,inactive,inactive,inactive,inactive,–,–
O=C(Nc1ccccc1)Nc1ccnc(Cl)c1,inactive,2.17 µM (active),61.1 µM (active),–,inactive,–,inactive,–,–,inactive,–,–,–,–,–,–,–,–,inactive,inactive
O=C(O)COc1ccc(Cl)cc1,inactive,–,inactive,inactive,inactive,inactive,inactive,inactive,inactive,inactive,inactive,inactive,inactive,inactive,inactive,inactive,inactive,inactive,–,–
C=CCC1([C@H](C)CCC)C(=O)NC(=O)NC1=O,inactive,–,inactive,inactive,inactive,inactive,inactive,inactive,–,inactive,inactive,inactive,–,inactive,inactive,inactive,inactive,–,–,–

# — PubChem BioAssay (Tox21)
